The record followed here is PubChem BioAssay (NCATS).

Records with an inconclusive call do not appear. Unmarked numbers belong to inactive results. Active and inactive are the calls of the source. The call rests on the fitted dose curve; in most records, active means well fitted curve in the direction sought with a large enough effect; inconclusive means small, poorly fitted or top-dose-only effect, or another doubt; inactive means no such curve, though single readings can be large; an effect the other way counts as inactive or inconclusive.

For experiment [1], the target named is Aldehyde dehydrogenase, mitochondrial (Homo sapiens) (UniProt P05091). Kind of experiment: qHTS for Inhibitors of the Aldehyde Dehydrogenase Family (ALDH2) Primary screen (AID 2061308).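 Further: plate controls were vehicle for no effect and reference inhibitor for full effect; nearly all actives have a fitted effect of over 55% in size.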 Particulars: ALDH2 enzyme inhibition qHTS, 1536-well; series mostly up to 56 µM.
Experiment [2] concerns the target Retinaldehyde dehydrogenase 3 (Homo sapiens) (UniProt P47895). The experiment can be described thus: qHTS for Inhibitors of the Aldehyde Dehydrogenase Family (ALDH1A3) Primary screen (AID 2061315).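 Further: plate controls were DMSO vehicle for no effect and reference inhibitor for full effect.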 Particulars: ALDH inhibition qHTS; series mostly up to 56 µM.
The nature of experiment [3]: BET inhibitor-based combinations targeting novel dependencies in MECOM-rearranged (r) AML: OCI-AML3 cell line (AID 2202232). Further: nearly all actives have a fitted effect of over 35% in size. Further: potency means the concentration at half of the fitted maximal effect.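 On viability (% of control): plate controls were DMSO vehicle wells for no effect and wells without cells for full effect.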 The following applies: CellTiter-Glo luminescence, 48 h; Potency: OCI-AML3 viability; series mostly up to 46 µM. Summed up: (§1)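 Cells were plated at 500 per well and exposed to an 11-point dose series of each drug for 48 hr. Viability was measured by CellTiter-Glo luminescence, normalized to DMSO and empty-well controls, and summarized as AUC and per-cell-line Z-AUC.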

Experiment [4] can be described thus: BET inhibitor-based combinations targeting novel dependencies in MECOM-rearranged (r) AML: MV-4-11 cell line (AID 2202233). Further: nearly all actives have a fitted effect of over 45% in size. Further: potency means the concentration at half of the fitted maximal effect.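 On viability, % of control: plate controls were DMSO for no effect and blank wells for full effect.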 Particulars: MV-4-11 AML viability, CellTiter-Glo luminescence, 48 h; series mostly up to 46 µM. Summed up:
(§2)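 Activity is given as area under the curve and as Z-AUC, mean-centred within each cell line. It comes from 11-point dose curves normalized to DMSO and empty wells. CellTiter-Glo luminescence was read after 48 hr drug exposure of 500 cells/well.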

Experiment [5] is described as follows: BET inhibitor-based combinations targeting novel dependencies in MECOM-rearranged (r) AML: HNT-34 cell line (AID 2202234). Further: nearly all actives have a fitted effect of over 35% in size. Further: potency means the concentration at half of the fitted maximal effect.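 On viability (% of control): plate controls were vehicle wells for no effect and cell-free wells for full effect.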 The following applies: HNT-34 AML viability, CellTiter-Glo luminescence, 48 h; series mostly up to 46 µM. The procedure, abridged: as §2
The nature of experiment [6]: BET inhibitor-based combinations targeting novel dependencies in MECOM-rearranged (r) AML: UCSD-AML1 cell line (AID 2202235). Further: nearly all actives have a fitted effect of over 40% in size. Further: potency means the concentration at half of the fitted maximal effect.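 On viability (% of control): plate controls were DMSO vehicle wells for no effect and blank wells for full effect.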 The following applies: UCSD-AML1 AML cells viability, CellTiter-Glo, 48 h; series mostly up to 46 µM. The procedure, abridged:
as §2

Experiment [7] can be described thus: BET inhibitor-based combinations targeting novel dependencies in MECOM-rearranged (r) AML: AML-191 cell line (AID 2202236; further: nearly all actives have a fitted effect of over 35% in size; further: potency means the concentration at half of the fitted maximal effect;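 on viability (% of control): plate controls were vehicle wells for no effect and wells without cells for full effect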). The following applies: AML-191 viability, CellTiter-Glo luminescence, 48 h; series mostly up to 46 µM. The procedure, abridged: as §1
The nature of experiment [8]: BET inhibitor-based combinations targeting novel dependencies in MECOM-rearranged (r) AML: AML-194 cell line (AID 2202237; further: nearly all actives have a fitted effect of over 40% in size; further: potency means the concentration at half of the fitted maximal effect;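 on viability (% of control): plate controls were vehicle wells for no effect and wells without cells for full effect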). Particulars: AML-194 (MECOM-r AML) viability, CellTiter-Glo, 48 h; series mostly up to 46 µM. Summed up:
as §1

The nature of experiment [9]: BET inhibitor-based combinations targeting novel dependencies in MECOM-rearranged (r) AML: SET-2 cell line (AID 2202231). Further: nearly all actives have a fitted effect of over 35% in size. Further: potency means the concentration at half of the fitted maximal effect.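 On viability: plate controls were DMSO treated cells for no effect and wells without cells for full effect.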 The following applies: SET-2 AML cells viability, CellTiter-Glo luminescence, 48 h; viability: stronger effect = lower value, concentration not given here. Summed up: as §1

As for `C=C1C(O)C[C@@H]2C(C(=O)O)=CO[C@@H](O[C@@H]3O[C@H](CO)[C@@H](O)[C@H](O)[C@H]3OC(=O)c3ccc(O)cc3)[C@H]12` (some centres not stated), the Potency entry in experiment [1] and in experiment [2] was “inactive” throughout.

Consider `CCc1nc(C(N)=O)c(Nc2ccc(N3CCC(N4CCN(C)CC4)CC3)c(OC)c2)nc1NC1CCOCC1`, for which the Potency entry in [1] and in experiment [2] was “inactive” each time. Also, the Potency in experiment [3] is 5.9 µM (active); in experiment [4], 0.059 µM (active); in experiment [5], 1.48 µM (active); in experiment [6] it was 2.63 µM (active); in [7], 2.63 µM (active); in experiment [8] it was 3.32 µM (active).

In the case of `CC(=O)O[C@H]1CC[C@]2(C)[C@H]3CC[C@]4(C)Oc5oc(C)cc(=O)c5C[C@H]4[C@]3(C)CC[C@H]2C1(C)C`, the Potency entry in [1] and in [2] was “inactive” in each case.

Regarding `COc1ccccc1[C@H](c1cccc2ccccc12)[C@@](C)(C#N)C(=O)N1CCC(c2cccc(C(F)(F)F)c2)CC1`, the Potency entry in experiment [1], in experiment [2], in experiment [6] and in [7] was “inactive” in each case. The viability in experiment [9] was 110%. In addition, the values for the Potency in experiment [4] and in [5] were 5.25 µM (active) and 13.2 µM (active), respectively.

On to `C=C1C(OC(C)=O)C(=O)C2C(C)(C)C(O)CCC2(C)C1CC(OC(C)=O)/C(C)=C/COC(C)=O` (configuration not stated), for which the Potency entry in experiment [1] and in [2] was “inactive” throughout.

Regarding `Cc1nc(Nc2n[nH]c3c2CN(C(=O)NC(CN(C)C)c2ccccc2)C3(C)C)c2sccc2n1` (configuration not stated), the Potency result in experiment [1] and in experiment [2] was “inactive” in each case.

For `CC(=O)OCC(=O)[C@@]1(O)CC[C@H]2[C@@H]3CCC4=CC(=O)C=C[C@]4(C)[C@H]3[C@@H](O)C[C@@]21C`, the Potency result in experiment [1], in [2], in experiment [4] and in experiment [6] was “inactive” each time. The viability in experiment [9] was 114%. In addition, the Potency is 0.833 µM (active) in [7] and 0.372 µM (active) in experiment [8].

For the compound `CCNC(=O)Nc1ncc(-c2cc(-c3c(C)cc(OC)cc3C)nc(-c3cnccn3)n2)s1`, the Potency entry in [1], in [2], in experiment [3], in experiment [4], in experiment [5] and in experiment [6] was “inactive” in each case. Besides, the Potency entry in experiment [7] and in [8] was “inactive” throughout. Further, the viability in experiment [9] is 114%.

`O=C(NCC(=O)N1CCCC1)Nc1ccc2cnccc2c1`: the Potency result in experiment [1], in experiment [2], in experiment [5], in [7] and in experiment [8] was “inactive” each time. The viability in experiment [9] is 109%.

On to `CC(C)(C)c1ccc(NC(=O)N2CCN(c3ncccc3Cl)CC2)cc1`, for which the Potency result in [1] and in experiment [2] was “inactive” in each case.

With `C=CC(=O)Nc1cccc(Sc2nc(Nc3ccc(N4CCN(C)CC4)cc3)ncc2Cl)c1`, the Potency entry in experiment [1] and in experiment [2] was “inactive” each time. Moreover, the Potency in experiment [9] was 11.8 µM (active); in [3] it was 13.2 µM (active); in experiment [4], 2.95 µM (active); in [5] it was 6.61 µM (active); in experiment [6], 9.34 µM (active); in experiment [7], 10.5 µM (active). Also, the Potency in experiment [8] was 10.5 µM (active).

For the compound `CC(C)(C)c1cc(NC(=O)Nc2ccc(-c3cn4c(n3)sc3cc(OCCN5CCOCC5)ccc34)cc2)no1`, the Potency entry in [1] and in experiment [2] was “inactive” throughout. Besides, the Potency in [3] is 4.68 µM (active); in experiment [4], 0.003 µM (active); in experiment [7], 4.68 µM (active); in experiment [8], 14.8 µM (active).

For the compound `COC(=O)c1cc(OC)c(O[C@@H]2O[C@@H](C)[C@H](O)[C@@H](O)[C@H]2O)c(OC)c1`, the Potency entry in [1] and in experiment [2] was “inactive” in each case.

For `CC(C)NC(=O)N1CC[C@H](N=C2Nc3cc(F)ccc3N(CC(F)F)c3ccc(Cl)cc32)C1`, the Potency result in experiment [1] and in experiment [2] was “inactive” in each case. For the same compound, the viability, % of control in [4] was 94.7% [at 8.46 µM]. The viability (% of control) in [5] was 99.5% [at 8.46 µM]; in experiment [6], 104% [at 8.46 µM]; in experiment [7], 98.9% [at 8.46 µM]; in experiment [8], 93.8% [at 8.46 µM].

For `OC[C@H]1O[C@@H](OCCc2ccccc2)[C@H](O)[C@@H](O)[C@@H]1O`, the Potency result in experiment [1] and in experiment [2] was “inactive” throughout.

Take `COc1cc2nccc(Oc3ccc(NC(=O)C4(C(=O)Nc5ccc(F)cc5)CC4)cc3)c2cc1OC`: the Potency entry in experiment [1] and in experiment [2] was “inactive” throughout. Further, the Potency in experiment [4] was 0.0166 µM (active); in experiment [5], 2.95 µM (active).
